# What was measured:
# Experiment in all cases: PBM binding z-score (relative to random genomic background probes); higher = stronger binding; sequences stand for … in GC…GCGATTGACAGCGTAGAATGAAGG
# [1] = system: PPARg:RXRa DBDmut IVT, anti-RXR (DBD mutation: RXRa K156A/R161A, NR concentration 270 nM, RXRa partner concentration 90 nM)
# Method in brief: (§1)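 On custom Agilent 4×180K arrays, double-stranded probes with 34-nt variable regions carried direct-repeat seeds, single-nucleotide variants, half-site ablations or random human genomic background. Ligand-free nuclear receptor dimers were applied for 1 h, and binding was read with antibodies against each partner (one per run). Binding z-scores come from regression-normalized fluorescence, with the random background probes as reference.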
# [2] = system: PPARg:RXRa IVT, anti-PPARg (NR concentration 270 nM, RXRa partner concentration 90 nM)
# Method in brief: as §1
# [3] = system: PPARg DBDmut:RXRa IVT, anti-PPARg (DBD mutation: PPARg1 K132A/R137A, NR concentration 270 nM, RXRa partner concentration 90 nM)
# Method in brief: as §1
# [4] = system: PPARg DBDmut IVT, anti-PPARg (DBD mutation: PPARg1 K132A/R137A, NR concentration 270 nM)
# Method in brief: as §1
# [5] = system: PPARg homodimer (NR concentration 180 nM)
# Method in brief: as §1
# [6] = system: PXR:RXRa (NR concentration 270 nM, RXRa partner concentration 90 nM)
# Method in brief: as §1
# [7] = system: PXR homodimer (NR concentration 270 nM)
# Method in brief: as §1
# [8] = system: RARa:RXR (NR concentration 270 nM, RXRa partner concentration 90 nM)
# Method in brief: as §1
# [9] = system: RARa homodimer (NR concentration 270 nM)
# Method in brief: as §1
# [10] = system: RARb:RXRa (NR concentration 270 nM, RXRa partner concentration 90 nM)
# Method in brief: as §1
# [11] = system: RARb homodimer (NR concentration 270 nM)
# Method in brief: as §1
# [12] = system: RARg:RXRa (NR concentration 270 nM, RXRa partner concentration 90 nM)
# Method in brief: as §1
# [13] = system: RARg homodimer (NR concentration 270 nM)
# Method in brief: as §1
# [14] = system: RXRa DBDmut IVT, anti-RXR (DBD mutation: RXRa K156A/R161A, NR concentration 90 nM)
# Method in brief: as §1
# [15] = system: RXRa homodimer (NR concentration 180 nM)
# Method in brief: as §1
# [16] = system: THRa:RXRa (NR concentration 90 nM, RXRa partner concentration 90 nM)
# Method in brief: as §1
# [17] = system: THRa homodimer (NR concentration 90 nM)
# Method in brief: as §1
# [18] = system: VDR:RXRa (NR concentration 270 nM, RXRa partner concentration 90 nM)
# Method in brief: as §1
# [19] = system: VDR homodimer (NR concentration 270 nM)
# Method in brief: as §1
Sequence,PBM binding z-score [1],PBM binding z-score [2],PBM binding z-score [3],PBM binding z-score [4],PBM binding z-score [5],PBM binding z-score [6],PBM binding z-score [7],PBM binding z-score [8],PBM binding z-score [9],PBM binding z-score [10],PBM binding z-score [11],PBM binding z-score [12],PBM binding z-score [13],PBM binding z-score [14],PBM binding z-score [15],PBM binding z-score [16],PBM binding z-score [17],PBM binding z-score [18],PBM binding z-score [19]
GATACAGGGTCAGCTGGAGGCCAGAGTATGGAAA,1.09,2.28,-0.601,-0.834,2.9,3.53,-0.0691,5.12,0.139,4.3,3.23,6.73,5.23,1.38,4.35,3.16,0.136,3.29,0.57
CCTCGGAGGACAGAAGGTCGGAGCTGTCCGCTTT,-0.473,-0.963,-1.7,-2.08,0.00885,-0.282,-0.764,-0.413,-0.449,1.12,1.03,0.91,0.81,-0.0663,-0.268,0.396,-0.577,-0.398,-0.651
TGTAGTTGGTCAAAGGTCACACACTCGAAATGCG,1.7,6.41,2.33,2.58,5.57,6.06,1.72,7.38,3.74,4.86,4.97,7.09,6.06,1.24,8.07,4.1,2.18,5.19,2.51
CCTACTTGGCCATCAGGTCATTGATATCAACGTT,1.33,1.93,0.603,0.617,1.82,1.95,1.62,2.17,1.76,2.19,2.89,2.15,2.12,1.5,1.43,3.39,3.64,2.12,2.19
CAAATTAGGTCAAAGGTCAAAGTCGAGCCAACCA,8.74,8.96,4.97,4,6.21,7.1,2.26,8.95,3.73,5.94,5.41,9.09,7.57,3.17,10.4,4.76,2.4,6.81,3.43
CCTGCTAGGTGAATGGTCAGCTAAAGCAGCTCGC,3.48,2.62,-0.739,-1.37,-0.377,-0.698,-0.722,-0.44,-1.03,1,0.445,0.0358,0.301,-0.37,-0.237,0.283,-0.317,-0.699,-0.841
TCATATAGGCAAAGGTGAAAGTCGAACGATATGA,2.2,2.33,0.797,0.292,0.811,1.04,0.14,2.02,0.326,1.74,1.42,1.59,1.08,0.694,2.3,1.22,-0.37,0.976,-0.123
CGTCAGAGTTCAAGGTAACGTAACAGAAAGCAGC,0.546,0.936,-0.0239,0.226,2.34,4.5,2.86,3.31,0.785,4.36,3.02,4.6,5.3,4.91,4.35,2.74,1.04,4.23,4.53
GCTGCTAGGTCAACTGATGCTCAGCTAAAGCTCG,4.93,3.92,-0.517,-0.991,1.02,1.26,-0.735,2.18,-0.0559,4.27,3.18,4.37,5.36,1.64,2.89,2.89,0.915,1.38,-0.0358
TCATATAGGTAACCAGGTGAAAGTCCGTAAGTTA,5.2,5.99,0.0685,0.802,1.14,0.852,0.506,1.06,0.583,1,0.957,0.558,0.452,1.38,1.25,1.73,1.05,1.06,0.27
AGAACGAGGGCACGTTGAGTTGATAGCAGAGTAG,3.79,3.75,0.741,-0.039,0.701,1.33,0.471,0.629,-0.287,2.42,1.28,1.84,1.95,1.8,1.36,1.82,0.141,2.32,2.13
TCTCGTAGATCAATAGAGGTTAAGAAAGTGCGCT,1.66,0.219,0.246,0.204,0.0307,3.08,0.105,1.6,0.0805,0.751,0.966,0.48,0.249,0.754,1.19,2.07,-0.641,1.68,0.163
CATACTAGGTCACCGGAAGGTCAAAGTCCGCATG,7.07,8.03,4.35,1.99,7.45,5.88,2.1,7.25,2.75,5.21,5.62,8.44,7.45,2.21,6.33,4.43,3.31,6.08,3.9
ATCTCTAGGTAAAGTTAAGTGAAAGATCGATAGA,2.61,1.99,0.949,2.08,0.251,-0.00139,0.451,0.249,0.961,0.312,-0.142,0.48,0.546,0.204,0.171,0.478,-0.14,0.476,0.368
CGAACGAGGGCATGAGTTGATAGAAAATGCCGAT,2.74,1.89,-0.343,-0.182,0.547,0.565,0.619,0.664,0.132,1.87,0.815,1.29,1.56,2.47,0.995,1.28,-0.093,1.29,1.74

# — the supplement of paper PMC6555819
